# The list is not random: actives were taken first. Their share in the collection is about 6.8%.
# KB-3-1 cytotox = KB-3-1 parental cell cytotoxicity | KB-3-1 viability, CellTiter-Glo ATP luminescence, 72 h | Potency, µM (highest dose often 46.1 µM), actives largely listed as cytotoxic | 400,000 compounds, 1.4% hits; note: nearly all actives have a fitted effect of over 60% in size
#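 Multi-concentration cytotoxicity screen in KB-3-1 cells grown in DMEM lacking phenol red with 10% FBS. After 72 h at 37 °C with compound, ATP-dependent luminescence was recorded.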
# MCF10A rereplic = induces DNA re-replication in MCF 10a normal breast cells | MCF 10A DNA re-replication, Hoechst nuclear intensity, 48 h | Potency, µM (top dose mostly 46.1 µM), actives largely listed as activators | 350,000 compounds, 2.9% hits; note: nearly all actives have a fitted effect of over 50% in size
# SW480 rerep = DNA re-replication induction in SW480 cells; 340,000 compounds, 1.8% hits; Potency, µM (highest dose often 46.1 µM), hits mostly activators; SW480 DNA re-replication, Hoechst DNA content imaging, 48 h; AID 624297; note: nearly all actives have a fitted effect of over 55% in size
#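 Hoechst fluorescence of nuclei (405 nm excitation, 500-530 nm emission) measured by plate-scanning imager after 48 hr compound exposure at 37 C; re-replication scored as increased number of nuclei with elevated intensity.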
# KB-V1 MDR tox = kills drug-selected multidrug resistant KB-V1 cells. 400,000 compounds, 3.4% hits. KB-V1 MDR cells viability, CellTiter-Glo, 72 h. Potency, µM (series often up to 46.1 µM), usual class: cytotoxic; note: nearly all actives have a fitted effect of over 60% in size
#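 KB-V1 cells (P-gp-expressing MDR subline of KB-3-1) in phenol-red-free DMEM with 10% FBS were exposed to library compounds over a concentration series for 72 h at 37 degrees C. Viability read by CellTiter-Glo luminescence; concentration-effect curves fitted after normalization.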
# PINK1 expr mod = PINK1 expression modulation. PINK1 immunofluorescence, high-content cytometry, 24 h. 410,000 compounds, 0.2% hits. Potency, µM (series often up to 76.6 µM), hits mostly activators; active = well fitted activation curve with a large enough effect; inconclusive = small, poorly fitted or top-dose-only effect; cell line not stated here; note: nearly all actives have a fitted effect of over 65% in size
#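 A stable cell line was treated with compounds at 5 concentrations for 24 hours, with CCCP as control. PINK1 levels and mitochondrial localization were measured by immunofluorescence with mitochondrial, cell and nuclear markers after fixation, read by laser-scanning cytometry.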
# PTAP TSG101 blk = blocks PTAP/TSG101 interaction to inhibit HIV-1 budding; Q99816; Fluorescence polarization, FITC-PTAP peptide / Tsg101 binding; Potency, µM (series often up to 115 µM), usual class: inhibitors; 340,000 tested, under 10 active; AID 493005; active = well fitted inhibition curve with a large enough effect in the main read-out, with a control signal flat, not every such curve was filed as active; inconclusive = small, poorly fitted or top-dose-only effect, or effect the other way, or a change in a side signal; inactive = no such curve, though single readings can be large or run the other way
# Target sequence (Q99816 whole entry, looked up): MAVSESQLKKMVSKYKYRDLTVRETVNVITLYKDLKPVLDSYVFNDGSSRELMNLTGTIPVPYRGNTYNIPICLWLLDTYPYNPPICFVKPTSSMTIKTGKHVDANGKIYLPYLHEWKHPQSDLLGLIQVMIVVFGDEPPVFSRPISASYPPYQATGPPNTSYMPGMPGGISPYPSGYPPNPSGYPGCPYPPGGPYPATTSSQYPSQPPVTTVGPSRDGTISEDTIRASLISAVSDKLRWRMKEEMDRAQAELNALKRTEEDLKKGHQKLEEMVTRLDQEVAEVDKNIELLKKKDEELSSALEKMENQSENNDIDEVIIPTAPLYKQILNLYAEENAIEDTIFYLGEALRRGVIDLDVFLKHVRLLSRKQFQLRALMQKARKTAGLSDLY
#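 Tsg101 binding domain (10 uM final) was mixed with compound and a FITC-labeled PTAP peptide (50 nM final) in HEPES pH 7.5 buffer with NaCl, Tween 20, EDTA and TCEP; fluorescence polarization was read after 20 min at r.t.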
# Hits are given with their value; n = inactive; u = inconclusive; x = no result shown; ! = not active in a repeat. Unless noted, calls come from the whole dose curve; as a rule, active = well fitted curve in the direction sought with a large enough effect; inconclusive = small, poorly fitted or top-dose-only effect, or another doubt; inactive = no such curve, though single readings can be large; an effect the other way counts as inactive or inconclusive.
SMILES,KB-3-1 cytotox,MCF10A rereplic,SW480 rerep,KB-V1 MDR tox,PINK1 expr mod,PTAP TSG101 blk
Cn1c(SCC(=O)N/N=C/c2cccs2)nc2ccccc21,n,n,n,n,n,n
CN(C)C=Nc1ncc2c3ccccc3n(CCN(C)C)c2c1C#N,u,u,u,u,n,n
O=C(CNC(=O)C1CCCCC1)OCC(=O)c1ccccc1,u,x,x,u,n,x
CCc1c(C)nc(SCc2nc(-c3ccccc3C)no2)[nH]c1=O,x,x,x,x,n,x
Cc1ccc(OCC(=O)N(C)CC(=O)Nc2ccccc2Cl)c([N+](=O)[O-])n1,n,n,n,18µM,n,n
COc1cc2c(cc1OC)CN(C(=O)[C@@H]1C[C@H](NCc3cn(C)c4ccccc34)CN1C1Cc3ccccc3C1)CC2,x,x,x,x,n,x
CCOc1ccc(-n2c(C)cc(C(=O)CCl)c2C)cc1,4.61µM,11.6µM,9.2µM,u,n,n
COc1cccc2sc(N3CCN(C(=O)c4ccc([N+](=O)[O-])o4)CC3)nc12,u,23µM,u,u,u,n
CCOc1ccccc1NC(=O)C(=O)N/N=C/c1cc(Br)ccc1O,u,n,0.82µM,n,n,n
COc1cc2[nH]c(=O)n(CCCCCC(=O)NCCc3ccccc3)c(=O)c2cc1OC,n,x,x,n,n,x
O=C(COc1ccccc1C(=O)Nc1ccccc1)Nc1ccccc1F,n,x,x,n,n,x
CC1(C)Oc2ccc3ccc(=O)oc3c2C[C@H]1O[C@@H]1O[C@H](CO)[C@@H](O)[C@H](O)[C@H]1O,n,n,n,n,n,n
c1ccc2c(c1)[nH]c1ccccc12,n,n,n,n,n,n
O=C(Nc1nnc(-c2ccncc2)s1)Nc1cccc2ccccc12,n,x,x,n,x,x
CCN(CC(=O)NC(C)C)C(=O)C(CCSC)NC(=O)c1ccccc1OC (centres undefined),n,n,n,n,n,n
CCn1cc(C(=O)NCc2ccco2)c(=O)c2cc(S(=O)(=O)N3CCc4ccccc4C3)ccc21,23µM,u,n,n,n,n
CCCCCCC(C)NC(=S)Nc1cc(S(=O)(=O)N(C)C)ccc1C (centres undefined),u,18µM,u,u,n,u
COc1cc(OC)cc(C2=Cc3ccc(OC)cc3C(CC(C)=O)N2c2ccc(-c3cccs3)cc2)c1 (centres undefined),7.3µM,x,x,n,n,x
N#CC1=C(N)NC(=S)C(C(N)=O)C1c1ccccc1F (centres undefined),n,u,20.6µM,n,n,n
COc1cc2c(cc1OC)CN(C(=O)c1ccc([N+](=O)[O-])o1)CC2,n,u,6.5µM,u,n,n
COCc1cc(=O)[nH]c(Nc2nc3ccc(C)cc3o2)n1,20.6µM,u,u,u,n,n
Cc1cc(C)cc(-n2c(SCC(=O)Nc3ccccc3)nc3c(oc4ccccc43)c2=O)c1,n,x,x,n,n,x
O=C(Nc1ccc(OCc2cc(=O)n3c4c(sc3n2)CCCC4)cc1)c1ccccc1,n,x,x,n,n,x
Cc1c(C(N)=O)c(N)c(C(=O)c2ccccc2)n1-c1ccccc1,n,n,n,20.6µM,n,n
CCOc1ccccc1CNCc1cccn1-c1nnc(N2CCN(c3ccccc3)CC2)s1,u,x,x,u,n,x
SMILES,KB-3-1 cytotox,MCF10A rereplic,SW480 rerep,KB-V1 MDR tox,PINK1 expr mod,PTAP TSG101 blk
Cc1cc(NC(=O)CN2CCC(O)CC2)nc2c1c(=O)oc1ccccc12,n,x,x,u,n,x
C=CC[C@@H](CC(=O)N[C@H](CO)Cc1ccccc1)C(=O)N[C@H](COC(=O)[C@@H](CC=C)Cc1ccc(F)cc1)C(C)(C)C,20.6µM,u,u,n,n,n
Cc1cc2oc(C(=O)Nc3ccc(S(=O)(=O)Nc4ncccn4)cc3)cc(=O)c2cc1C,n,x,x,n,n,x
CCC(=O)N1CCc2cc(Br)cc(S(=O)(=O)N3CCC(C(=O)N(CC)CC)CC3)c21,n,x,x,n,n,x
CC(=O)Cc1nsc(NC(=O)c2ccc(Br)o2)n1,n,u,n,n,n,n
COc1cc(C=O)c(Br)cc1OCc1ccc(C)cc1,n,9.2µM,u,n,n,n
C(=N\Nc1ccc2ccccc2n1)/c1ccc2c(c1)OCCO2,n,23µM,u,18µM,n,n
C[C@]12CCC(=O)C[C@@H]1CC[C@@H]1[C@@H]2CC[C@]2(C)C=CC[C@@H]12,n,29.9µM!,n,n,n,n
O=C(O[C@H]1[C@H](Cc2ccccc2)NS(=O)(=O)[C@H]2C[C@@H]3C=C[C@]12O3)c1ccccc1Br,n,x,x,n,x,x
CC(=O)c1cccc(NC(=O)c2ccc3c(c2)N(Cc2ccc(C)cc2)CCS3)c1,n,x,x,n,n,x
Cc1ccc(NC(=S)NN(C)c2cc(C)nc(C)n2)cc1,n,n,n,18µM,n,n
Cc1ccc2nc(-c3ccc(NC(=O)CN4CCN(c5ccccn5)CC4)cc3)sc2c1,n,13µM,u,n,n,n
COc1ccc(C(C(=O)NC2CCCCC2)N(Cc2ccco2)C(=O)c2snc(C(N)=O)c2N)cc1 (centres undefined),u,u,n,16µM,n,n
COc1ccc(C(=O)Nc2ccc(Cl)c(S(=O)(=O)N3CCOCC3)c2)cc1,u,u,n,7.3µM,n,n
Cn1cc(-c2cnc3c(NC=O)cc(-c4cccc(C(F)(F)F)c4)cn23)cn1,u,x,x,21µM,n,x
CC(C)CC(=O)NC(=S)Nc1ccccc1N1CCCC1,n,n,n,n,n,n
O/N=C1/CCc2cccc3cccc1c23,n,n,n,n,n,n
CCC(C)Sc1cccc(-c2nc3ccc(Cl)cn3c2NCc2ccccc2)c1 (centres undefined),n,u,n,u,u,n
O=C(/C=C/c1cccc([N+](=O)[O-])c1)NC(=S)Nc1cccc(NC(=O)c2ccccc2Cl)c1,16µM,n,u,u,n,n
COc1ccc(C(=O)NCc2nc(-c3cccc(NC(=O)c4ccc(C)s4)c3)oc2C)cc1,x,x,x,x,n,x
CC(=O)c1ccc(NC(=O)Nc2ncn(Cc3cccc(C)c3)n2)cc1,n,n,n,16µM,n,n
O=C1CCCC2=C1C1(CCCC1)N=C(Nc1nc3ccccc3n1Cc1ccccc1)N2,n,x,x,n,x,x
C/C(=N/Nc1nc(-c2ccccc2)cc(-c2ccc(F)cc2)n1)c1cccc(N)c1,u,n,u,5.2µM,n,n
Cc1ccc(C(=O)NC2CCc3ccccc3C2=O)cc1 (centres undefined),n,n,n,n,n,n
COc1ccc(CCNC(=O)c2c(C)nn(-c3ccc(F)cc3)c2-n2cccc2)c(OC)c1OC,u,x,x,12µM,n,x
Fc1ccc(-c2cn3cc(Cc4ccccc4)sc3n2)cc1,x,x,x,x,n,x
COCCNC(=O)c1c(NC(=O)Cc2coc3cc(C)ccc23)sc2c1CCCC2,n,x,x,n,n,x
O=C(Nc1cccc(-c2csc(Nc3ccccc3)n2)c1)c1cc([N+](=O)[O-])cc(C(F)(F)F)c1,u,n,n,n,n,n
C=Cc1cc2c(cc1O)CCC1C2CCC2(C)C(O)CCC12 (centres undefined),18µM,10µM,u,u,n,n
